Compound activity from PubChem.
Pf growth 96h = Primary qHTS for delayed death inhibitors of the malarial parasite plastid, 96 hour incubation. P. falciparum luciferase reporter growth, 96 h. Potency, µM (top dose mostly 28.7 µM), without a hit: at the top dose activity change, negative = inhibition, most hits filed as inhibitors. 320,000 compounds, 6.9% hits; further: on the % scale 0 is the no-effect control and ±100 the full control effect
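Parasite growth measured via integrated firefly luciferase reporter in P. falciparum. Infected erythrocytes at 2% hematocrit, 0.05% parasitemia final were treated 96 hours at 37 C under 5% CO2, and luminescence was read.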
Sm TGR inh = qHTS Assay for the Inhibitors of Schistosoma Mansoni Peroxiredoxins. Schistosoma mansoni thioredoxin glutathione reductase (TGR), Q962Y6. AID 485364, 2010. 360,000 compounds, 3% hits. purified TGR, DTNB reduction, TNB absorbance 405 nm. Potency, µM (series often up to 114 µM), for inactives: at the highest dose activity change, negative = inhibition, usual class: inhibitors; further: on the % scale 0 is the no-effect control and ±100 the full control effect; nearly all actives have a fitted effect of over 60% in size
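TGR 20 nM + NADPH 100 uM (dispensed conc.), cpd preinc 15 min RT; start with NADPH (500 uM addition) then DTNB (15 mM addition). Kinetic TNB absorbance, 405 nm filter. Four-parameter Hill fit across titration.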
SARS PLpro yeast = qHTS of Yeast-based Assay for SARS-CoV PLP | 330,000 compounds, 0.19% hits | S. cerevisiae expressing SARS-CoV PLpro, growth rescue | AID 485353, 2010 | Potency, µM (top dose mostly 32.9 µM), without a hit: at the highest dose activity, positive = growth rescue, hits mostly activators; calls by dose curve; further: 0% is about no effect; nearly all actives have a fitted effect of over 55% in size
Pf growth 48h = Primary qHTS for delayed death inhibitors of the malarial parasite plastid, 48 hour incubation; 310,000 compounds, 5.9% hits; Potency, µM (highest dose often 28.7 µM), for inactives: top-dose activity change, negative = inhibition, usual class: inhibitors; P. falciparum luciferase growth in erythrocytes, 48 h; further: on the % scale 0 is the no-effect control and ±100 the full control effect
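Luciferase-expressing P. falciparum in infected erythrocytes (2% hematocrit, 0.1% parasitemia final) in RPMI 1640/0.5% Albumax were exposed to compound for 48 hours at 37 C, 5% CO2; growth read as luminescence.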
The depositor's hits bear a star; ? = inconclusive; . = no result shown; [ ] = another dose, or the depositor's remark. The list is not random: actives were taken first. Their share in the collection is about 12%. Unless noted, the call rests on the fitted dose curve; in most records, active means well fitted curve in the direction sought with a large enough effect; inconclusive means small, poorly fitted or top-dose-only effect, or another doubt; inactive means no such curve, though single readings can be large; an effect the other way counts as inactive or inconclusive. Potency means the concentration at half of the fitted maximal effect.

SMILES	Pf growth 96h	Sm TGR inh	SARS PLpro yeast	Pf growth 48h
Cc1ccc(OCCn2cc(C#N)c3ccccc32)cc1	?	-7%	7%	8.3µM*
Cc1ncccc1C(=O)N1CCCC(C(=O)c2ccc3c4c(cccc24)CC3)C1 (stereo unspecified)	22%	10%	1%	?
CCOC(=O)c1cccc(NC(=O)Cn2c(=O)c3cccn3c3ccccc32)c1	.	7%	.	.
Cc1onc(-c2ccccc2)c1C(=O)Nc1ccc(S(=O)(=O)N2CCOCC2)cc1	196%	6%	1%	-12%
CCCCn1cc2c(c1-c1ccccc1Br)c(=O)n(C)c(=O)n2C	.	1%	.	.
CCn1c(-c2cc(Br)cc(OC)c2O)nc2cc(S(=O)(=O)N(C)C)ccc21	12µM*	-16%	12%	?
O=S(=O)(NCCc1ccc(F)cc1)c1ccc(F)cc1Br	.	.	-17%	.
Cc1ccc(S(=O)(=O)Nc2nc3ccc(S(C)(=O)=O)cc3s2)cc1	12µM*	2%	-3%	-12%
CC1(CN2CCC(n3c(=O)[nH]c4ccccc43)CC2)OCc2ccccc2-n2cccc21 (stereo unspecified)	13µM*	.	.	15µM*
O=C(N/C(=C\c1ccccc1)C(=O)N1CCOCC1)c1cccc(Br)c1	7.4µM*	5%	2%	?
O=C(Nc1ncc(S(=O)(=O)c2ccc([N+](=O)[O-])cc2)s1)c1cccnc1	?	28µM*	-4%	?
CCNC(=S)NCCN1CCCCC1	12µM*	4%	7%	.
O=C(CCCC(=O)N(c1ccc2c(c1)OCCO2)C(C(=O)NC1CCCCC1)c1ccc(Cl)cc1)Nc1ccccn1 (stereo unspecified)	?	1%	1%	?
CC(=O)Nc1ccc(S(=O)(=O)N2CCN(S(=O)(=O)c3ccc(NC(C)=O)cc3)CC2)cc1	61%	0%	1%	5%
Cc1ccccc1NC(=O)Cc1nnc(SCC(=O)NC2=NCCS2)n1C	?	8%	0%	-2%
COc1ccc(NC(=O)c2cnc(SCC(=O)Nc3nc4ccc(C)cc4s3)n(C)c2=O)cc1	.	10%	.	.
CCC(=O)c1ccc(OCC(O)Cn2cnc3ccccc32)cc1 (stereo unspecified)	1.9µM*	13%	-3%	-35%
CCN(CC)c1c([N+](=O)[O-])ncn1C	.	-13%	-6%	16%
Cc1ccc(CCNC(=O)NCc2noc3ccc(C)cc23)cc1	.	-1%	.	.
COc1ccc(N2CCN(CCCn3c(=S)[nH]c4ncccc4c3=O)CC2)cc1	13µM*	-6%	14%	.
O=c1[nH]c(C2CCCN(S(=O)(=O)Cc3ccccc3)C2)nc2c1nnn2Cc1cccc(Cl)c1 (stereo unspecified)	10%	2%	2%	12µM*
COc1ccccc1NS(=O)(=O)c1cc(N/C(=N\S(=O)(=O)c2ccccc2)c2ccc(F)cc2)ccc1Cl	13µM*	-1%	-1%	9.3µM*
C=CCn1c(=N)c(C(=O)NCCCOC)cc2c(=O)n3cc(C)ccc3nc21	7.4µM*	17%	-3%	13%
CCc1ccc(CN(C)CC(=O)Nc2ccc(S(=O)(=O)N3CCOCC3)cc2)cc1	?	4%	0%[6.58 µM]	10µM*
COc1ccc(C(=O)/C=C/c2cn(CC(O)CN3CCOCC3)c3ccccc23)cc1 (stereo unspecified)	5.2µM*	3%	-5%	?
SMILES	Pf growth 96h	Sm TGR inh	SARS PLpro yeast	Pf growth 48h
O=C(Nc1cccc2cccnc12)c1ccc(Br)o1	.	?	-26%	28%
COc1cc2nc(C)sc2cc1SC	.	12%[11.4 µM]	5%	.
CC(=O)N[C@@H](Cc1ccc(O)cc1)C(=O)N[C@H](C(=O)N[C@@H](C)C(=O)N[C@H](C#N)CC(=O)O)C(C)C	9%	0%	3%	1%
CCOC(=O)c1sc2nc(N3CCOCC3)c3c(c2c1N)CCN(Cc1ccccc1)C3	9.3µM*	2%	1%	?
COc1ccc(OC)c(NC(=O)CC2SC(=Nc3ccccc3)N(CCc3ccccn3)C2=O)c1 (stereo unspecified)	4.7µM*	-10%	-16%	15µM*
COc1ccc(OC)c(C(=O)CN2C(=O)N(c3ccc(C)cc3)S(=O)(=O)c3ccccc32)c1	.	7%	.	.
COc1ccc(CCNC(=S)NC(=O)c2ccccc2)cc1C	-77%	3.5µM*	-1%	-9%
Cc1cccn2c(=O)c3cc(C(=O)NCc4ccco4)c(=N)n(C4CCCC4)c3nc12	2%	-17%	0%	-4%
CC1(OC(=O)C2CCCC2)C(=O)C=C2C=C(c3ccsc3)N(Cc3ccccc3)C=C2C1=O (stereo unspecified)	?	1%	0%	12µM*
Cc1cccc(N2C(=O)N3[C@H](c4ccc(Cl)cc4)[C@@H]4C(=O)N(C5CCCCC5)C(=O)[C@@H]4[C@]3(Cc3ccc(Cl)cc3)C2=O)c1	?	13%	-4%	?
O=C(NCCc1c[nH]c2ccccc12)C(=O)Nc1cc2c3c(c1)CC(=O)N3CCC2	2.9µM*	5%	-1%	1µM*
CCOC(=O)N1CCC(NC(=O)c2ccc3c(c2)sc2nc(-c4cccc(OC)c4)cn23)CC1	10%	-5%	24%	7.4µM*
Cc1ccc(-n2c(=O)[nH]c3sc4c(c3c2=O)CCCC4)cc1	.	-3%	.	.
CC(C)C(=O)N1CCN(c2ccc(NC(=O)c3ccco3)cc2Cl)CC1	?	4%	-2%	9.3µM*
COc1ccccc1NC(=O)C1=C(C)Nc2nc(SCc3ccccc3Cl)nn2C1c1ccccn1 (stereo unspecified)	.	11%	.	.
Cc1ncc(CO)c(/C=N/NC(=S)Nc2ccc(C(C)C)cc2)c1O	12µM*	-6%	0%	?
COC(=O)c1sc2ccccc2c1NC(=O)c1ccc(S(=O)(=O)N2CCCCC2C)cc1 (stereo unspecified)	13µM*	9%	23%	15µM*
CCN(c1ccc(C)cc1)S(=O)(=O)c1nnc(NC(=O)C2CCCCC2)s1	.	-29%	.	.
COc1cc(C(=O)NC(=S)Nc2ccc(Cl)cn2)cc(OC)c1OC	0%	-7%	-3%	23%
COC(=O)C1=C(C)N(C)C(=S)N(C)C1c1cccc(Br)c1 (stereo unspecified)	-1%	?	20%	?
Cc1ccc2c(CNCc3cccs3)c(C(=O)O)n(Cc3ccc(F)cc3)c2c1	.	-2%	.	.
Cc1ccc(N2CCN(c3c(CN4CCCC4)c(=O)oc4ccccc34)CC2)c(C)c1	.	9%	.	.
Cn1c(CNC(=O)c2ccco2)nnc1SCC(=O)c1ccc(F)cc1	45%	10µM*	?	3%
CCN(CC)c1ccc(/C=N/NC(=O)c2ccc3nc[nH]c3c2)c(O)c1	?	10%	3.2µM*	?
CC(=O)OCCCn1c(C)[n+](C)c2cc(Cl)c(Cl)cc21	37%	-4%	-1%	5.2µM*
Cc1cccc(N2C(=O)N3[C@H](c4ccc(F)cc4)[C@@H]4C(=O)N(C5CCCCC5)C(=O)[C@@H]4[C@]3(Cc3ccc(Cl)cc3)C2=O)c1	?	11%	8%	?
Cc1ccc(-n2c(-c3ccccc3)n[nH]c2=S)cc1	-19%	-26%	-6%	27%
CSCCC(NC(=O)c1ccccc1Cl)C(=O)Nc1ccc(C)c(S(=O)(=O)N2CCOCC2)c1 (stereo unspecified)	?	6%	6%	9.3µM*
CC(C)Oc1ccccc1/C=N/NC(=O)C1CCCC1	2.6µM*	-16%	16%	-3%
